This passage reports Potency and outcome results from PubChem BioAssay (NCATS).

The target of test [1] is Phospholipid hydroperoxide glutathione peroxidase GPX4 (Homo sapiens) (UniProt P36969). Description: Primary qHTS Assay for Inhibitors of Recombinant Selenoprotein Glutathione Peroxidase 4 (GPX4) (AID 1845192). Also: nearly all actives have a fitted effect of over 65% in size. Also: potency is read from the fitted curve at half-maximal effect. The gist of the method: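 qHTS, GR-coupled: GPX4 200 nM + cpd 30 min RT → GSH 1 mM, NADPH 0.5 mM, GR 100 nM → CHP 0.5 mM start; fluor 340/450 at t0 and t15 min; no-enzyme wells as control.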
Chain of Phospholipid hydroperoxide glutathione peroxidase GPX4 (Homo sapiens) (P36969 whole entry, looked up): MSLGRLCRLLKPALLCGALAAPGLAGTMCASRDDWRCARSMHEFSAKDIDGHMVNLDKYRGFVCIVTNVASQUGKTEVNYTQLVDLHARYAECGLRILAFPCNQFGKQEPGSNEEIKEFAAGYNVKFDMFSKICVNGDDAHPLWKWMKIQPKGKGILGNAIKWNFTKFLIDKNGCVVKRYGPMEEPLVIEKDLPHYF
A general note: Quantitative high-throughput screening tests each substance at several concentrations.

Test [2] concerns the target Luciferin 4-monooxygenase (Photinus pyralis) (UniProt P08659). Briefly: Primary firefly luciferase (FLuc) qHTS assay for identification of artifact compounds. (AID 1845220). Also: nearly all actives have a fitted effect of over 60% in size. A digest of the protocol: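 qHTS, 15 min compound preincubation with substrate (10 uM luciferin, 10 uM ATP) at RT, then 10 nM FLuc; 5 min; luminescence; % inhibition vs no-enzyme/DMSO controls, 4-parameter Hill fit.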

Test [3] is described as follows: Primary fluorescence-based thiol-reactive (MSTI) qHTS assay for identification of artifact compounds. (AID 1845221). Also: nearly all actives have a fitted effect of over 65% in size. Also: potency is read from the fitted curve at half-maximal effect. The gist of the method: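 In PBS pH 7.4 with 2% DMSO, each compound met 4 uM MSTI for one hour at ambient temperature, shielded from light, before fluorescence detection.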
Test [4] deals with Nanoluciferase (engineered Oplophorus gracilirostris luciferase). Briefly: Primary Nanoluciferase (NLuc) qHTS assay for identification of artifact compounds. (AID 1845222). Also: series mostly up to about 54 µM. The gist of the method:
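Luminescence read-out of secreted NLuc in S16 cell conditioned medium (1:55); compounds tested with 15 min RT preincubation, then Nano-Glo substrate 1:100, 5 min. % inhibition vs no-enzyme and DMSO controls, 4-parameter Hill fit.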

The nature of test [5]: Primary redox qHTS assay for identification of artifact compounds. (AID 1845223). The gist of the method:
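Redox-cycling detection via DTT (250 uM final) oxidation coupled to Amplex Red (25 uM)/HRP (250 mU/mL) in HBSS. 15 min preincubation plus 30 min after DTT, room temperature. Ex/Em 525/598 nm; 4-parameter Hill fit against DMSO and 10 uM DA3003.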

Test [6] is described as follows: Quantitative High-Throughput drug screen in 47 multiple myeloma cell lines against the NCATS MIPE library collection: FR4_PLB cell viability assay (AID 1918924; also: nearly all actives have a fitted effect of over 35% in size; also: potency is read from the fitted curve at half-maximal effect). The gist of the method: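 qHTS of the MIPE 4.0 collection: 500 myeloma cells/well, 48 h drug exposure at 37C in 5% CO2, then CellTiter-Glo for 5 min at room temperature before luminescence reading.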
A short description of test [7]: Quantitative High-Throughput drug screen in 47 multiple myeloma cell lines against the NCATS MIPE library collection: Delta47_JCRB cell viability assay (AID 1918925; also: nearly all actives have a fitted effect of over 45% in size; also: potency is read from the fitted curve at half-maximal effect). A digest of the protocol: (§1)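 Primary qHTS used for cherry-picking: cells at 500/well, library compounds for 48 h (37C, 5% CO2), luminescent ATP assay.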
Test [8] is described as follows: Quantitative High-Throughput drug screen in 47 multiple myeloma cell lines against the NCATS MIPE library collection: EJM_DSMZ cell viability assay (AID 1918926; also: potency is read from the fitted curve at half-maximal effect; nearly all actives have a fitted effect of over 30% in size). The gist of the method: as §1
Test [9] in a line: Quantitative High-Throughput drug screen in 47 multiple myeloma cell lines against the NCATS MIPE library collection: AMO1_DSMZ cell viability assay (AID 1918927; also: nearly all actives have a fitted effect of over 30% in size). The gist of the method: as §1

Several values for one entry are separate records, joined by “and”; a condition that tells them apart may be missing. Identical values can stand only once. Inconclusive results are not listed. More than one record can exist for a structure, and the calls need not agree. Activity calls are given as the source filed them. Calls follow the shape of the dose curve; as a rule, active = well fitted curve in the direction sought with a large enough effect; inconclusive = small, poorly fitted or top-dose-only effect, or another doubt; inactive = no such curve, though single readings can be large; an effect the other way counts as inactive or inconclusive.

With `COC(=O)[C@@H]1[C@H]2C[C@H]3c4[nH]c5ccccc5c4CCN3C[C@@H]2CC[C@@H]1O`, the Potency result in [1], in test [2], in [3] and in test [4] was “inactive” each time. Also, the compound was classed as inactive in test [5].
For the compound `O=C(NCCN1CCOCC1)c1ccc(Cl)cc1`, in test [1], the Potency entry was “inactive”.
On the same count and under the same terms, to `CN(C)Cc1cccc(N=C(c2ccccc2)c2c(O)[nH]c3cc(C(=O)N(C)C)ccc23)c1` belongs “inactive”.
As to `CCN(CC)CCOC(=O)c1ccc(N)cc1`, in test [1], the Potency result was “inactive”.
`COc1ccc2c(Oc3ccc(NC(=O)c4c(C)n(CC(C)(C)O)n(-c5ccccc5)c4=O)cc3F)ccnc2c1`: the Potency result in [1], in test [2], in test [3] and in [4] was “inactive” each time. Moreover, in [5], the outcome was inactive. In addition, the Potency was 26.4 µM (active) in [6] and 23.5 µM (active) in [7].
Consider `O=C1NCC2(CCN(CCc3ccccc3)CC2)O1`, for which the Potency result in test [1] is “inactive”.
Same read-out and setting: with `CC(=O)N[C@@H](CS)C(=O)O` the entry was “inactive”.
With `OC[C@@H](O)[C@H](O)[C@H](O)[C@@H](O)CO`, the Potency result in test [1] was “inactive”.
As for `CS(=O)(=O)N(Cc1ccco1)CC(O)Cn1c2ccccc2c2ccccc21` (configuration not stated), the Potency result in test [1], in [2], in test [3], in test [4] and in test [6] was “inactive” each time. For the same compound, the result in test [5] was inactive.
Turning to `CCN1CCC[C@H]1CNC(=O)c1cc(S(N)(=O)=O)ccc1OC`, the Potency result in [1], in test [2], in test [3] and in test [4] was “inactive” each time. For the same compound, in test [5], the call was inactive.
Consider `CC(C)NCC(O)COc1cccc2[nH]ccc12` (configuration not stated), for which the Potency entry in test [1], in test [2], in test [3] and in test [4] was “inactive” throughout. Also, the compound was called inactive in test [5].
On to `C[C@@H](O)[C@H]1C(=O)N2C(C(=O)O)=C(S[C@@H]3CN[C@H](C(=O)N(C)C)C3)[C@H](C)[C@H]12`, for which, in test [1], the Potency entry is “inactive”.
Same read-out and setting: with `c1cc(-c2sc(-c3ccncc3)c(-c3ccncc3)c2-c2ccncc2)ccn1` the entry was “inactive”.
Regarding `COc1ccc(C2Sc3ccccc3N(CCN(C)C)C(=O)C2OC(C)=O)cc1` (configuration not stated), the Potency entry in test [1], in [2], in test [3], in test [4], in [6] and in test [7] was “inactive” each time. The compound was classed as inactive in test [5].
Regarding `CCCCC1C(=O)N(c2ccccc2)N(c2ccccc2)C1=O`, the Potency result in [1] was “inactive”.
Regarding `COc1ccc(-n2c(C)c([N+](=O)[O-])c3ccc(O)cc32)cc1`, the Potency result in test [1] was “inactive”.
Take `COc1cc2ncnc(-n3nc(-c4ccccn4)nc3N)c2cc1OC`: the Potency result in test [1], in test [2], in test [3], in [4] and in test [9] was “inactive” throughout. In addition, the call in test [5] was inactive. For the same compound, the Potency was 11.8 µM (active) in test [6], 1.48 µM (active) in test [7] and 14.8 µM (active) in [8].
In the case of `NCCS`, in test [1], the Potency entry was “inactive”.
The same measure, in the same setting: to `O=C1NC(=O)C(c2ccccc2)(c2ccccc2)N1` belongs “inactive”.
Take `Cc1cccc(C)c1OCC(C)N` (configuration not stated): in test [1], the Potency result is “inactive”.
`O=C(O)Cc1cccc2ccccc12`: in test [1], the Potency result was “inactive”.
The same measure, in the same setting: with `CC1=C(/C=C/C(C)=C/C=C/C(C)=C/C(=O)Nc2ccc(O)cc2)C(C)(C)CCC1` the entry was “inactive”; with `CCN(CC)C(=O)c1ccc(O)c(OC)c1`, “inactive”.
For `CC(=O)O[C@]1(C(C)=O)CC[C@H]2[C@@H]3C=C(Cl)C4=CC(=O)[C@@H]5C[C@@H]5[C@]4(C)[C@H]3CC[C@@]21C`, the Potency result in [1], in [2], in test [3] and in test [4] was “inactive” throughout. Moreover, in [5], the call was inactive.
Consider `COc1ccccc1N1CCN(CCCNc2cc(=O)n(C)c(=O)n2C)CC1`, for which the Potency result in [1], in test [2], in [3] and in test [4] was “inactive” in each case. Also, the outcome in [5] was inactive.
As to `Clc1ccc(Cn2c(CN3CCCC3)nc3ccccc32)cc1`, the Potency result in test [1], in test [2], in [3] and in test [4] was “inactive” each time. In addition, the result in test [5] was inactive.
For the compound `Cc1ccc(/C=N/NC(=O)c2ccccc2Oc2ccccc2)o1`, the Potency entry in test [1] is “inactive”.
Consider `CC(=O)CCCCn1c(=O)c2c(ncn2C)n(C)c1=O`, for which the Potency entry in [1], in test [2], in test [3] and in [4] was “inactive” in each case. Besides, the call in test [5] was inactive.
As to `CC/C(=C(\c1ccccc1)c1ccc(OCCN(C)C)cc1)c1ccccc1`, the Potency result in [1] was “inactive”.
Still for that read-out and setting: to `CO[C@H]1C[C@@H]2CC[C@@H](C)[C@@](O)(O2)C(=O)C(=O)N2CCCC[C@@H]2C(=O)O[C@H]([C@@H](C)C[C@@H]2CC[C@H](O)[C@H](OC)C2)CC(=O)[C@H](C)C=C(C)[C@@H](O)[C@@H](OC)C(=O)[C@H](C)C[C@H](C)C=CC=CC=C1C` belongs “inactive”.
Same read-out and setting: with `C[N+](C)(C)CCCCCC[N+](C)(C)C` the entry was “inactive”.
For `CCN(CC)CCNC(=O)c1ccc(N)cc1`, the Potency entry in test [1], in [2], in test [3] and in test [4] was “inactive” in each case. Also, in test [5], the call was inactive.
In the case of `CC(C)(C)c1ccc(C(O)CCCN2CCC(C(O)(c3ccccc3)c3ccccc3)CC2)cc1` (configuration not stated), the Potency entry in [1] is “inactive”.
`CC(C)(C)Cn1c(N)nc2ccc(-c3[nH]c(C(C)(C)C)nc3-c3ccc(F)cc3)nc21`: the Potency result was “inactive and 9.04 µM (active)” in test [1]; 1.89 µM (active) in test [3]. The Potency entry in [2] and in test [4] was “inactive” in each case. The compound was classed as inactive in [5].
`CC(=O)c1ccc(S(=O)(=O)NC(=O)NC2CCCCC2)cc1`: the Potency result in [1] was “inactive”.
Consider `NC(N)=Nc1nc(CSCC/C(N)=N/S(N)(=O)=O)cs1`, for which the Potency result in [1] was “inactive”.
With `COc1ccc2c(Oc3ccc(NC(=O)c4c(C)n(CC(C)(C)O)n(-c5ccccc5)c4=O)nc3)ccnc2c1`, the Potency entry in test [1], in [2], in test [3] and in test [4] was “inactive” in each case. Besides, in [6], the Potency was 20.9 µM (active).
